# HepG2 viability = counter-screen for TGF-b inhibitors: cytotoxicity in HepG2 cells; HepG2 CAGA-GFP viability, ATP luminescence, 18 h; Potency, µM (top dose mostly 46.1 µM), for the others: at the highest dose activity change, negative = cytotoxicity, actives largely listed as cytotoxic; hit rate 0.76% among 410,000; note: potency is the fitted concentration of half-maximal effect
#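 HepG2 CAGA-GFP cells (1000/well, DMEM with 1% FBS) received compound, then TGF-beta at 500 pg/mL final, and were incubated 18 hours at 37 degrees C. Viability was read by CellTiter-Glo luminescence. Media-only wells were set as complete cell-killing and DMSO as no toxicity.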
# TGFb inhibitor = blocks TGF-b signaling; hit rate 1.2% among 410,000; AID 588855; Potency, µM (highest dose often 46.1 µM), without a hit: at the top dose activity, negative = inhibition, actives largely listed as inhibitors; HepG2 CAGA-GFP TGF-b/SMAD3 reporter, GFP fluorescence, 18 h; TGF-beta stimulated, 500 pg/mL final; note: potency is the fitted concentration of half-maximal effect; % is set by controls: 0 for no effect and ±100 for the full control effect; nearly all actives have a fitted effect of over 65% in size
#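 Per well, imaged GFP fluorescence of HEPG2 CAGA-GFP cells gives the signal; cells get compound, then TGF-beta (500 pg/mL final), 18 h at 37 degrees C; %Activity versus -TGF-beta and +DMSO controls.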
# TDP1 cell CPT = DT40-hTDP1 cell growth loss with CPT. AID 686979. chicken DT40 Tdp1-/-;hTDP1 cells + 20 nM CPT, ATP luminescence, 48 h. hit rate 12% among 420,000. Potency, µM (doses to about 46.2 µM), inactives show top-dose activity change, negative = growth inhibition, most hits filed as inhibitors; note: potency is the fitted concentration of half-maximal effect; % is set by controls: 0 for no effect and ±100 for the full control effect; nearly all actives have a fitted effect of over 55% in size
#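 Chicken DT40 Tdp1-/- cells complemented with human TDP1, 400 cells/well, exposed to compounds plus 20 nM camptothecin for at least 48 h at 37 C; viability read as ATP content by CellTiter-Glo luminescence.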
# IL-1B inflam inh = inflammasome signaling inhibition, IL-1 beta readout; AID 743279; hit rate 4.7% among 360,000; activity change, % at 57.5 µM; THP-1 LPS/ATP IL-1B secretion, AlphaLISA, 16 h; active compounds read low; in the data active = activity change below about -50%; inconclusive = mostly about -30% to -49%; note: % is set by controls: 0 for no effect and ±100 for the full control effect
#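 Secreted IL-1B measured by AlphaLISA bead assay after 16 h compound exposure of THP-1 cells; compounds (final up to 57.5 uM) added 1 h before LPS (250 ng/mL) and ATP (1.25 mM) stimulation; lower signal means less secretion.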
# DT40 TDP1 no CPT = qHTS for Inhibitors of human tyrosyl-DNA phosphodiesterase 1 (TDP1): qHTS in cells in absence of CPT; AID 686978, 2013; Potency, µM (titrated, usually from 46.2 µM), inactives show at the highest dose activity change, negative = growth inhibition, actives largely listed as inhibitors; hit rate 15% among 420,000; DT40 Tdp1-/- hTDP1 cells, no CPT, ATP luminescence, 48 h; note: potency is the fitted concentration of half-maximal effect; % is set by controls: 0 for no effect and ±100 for the full control effect; nearly all actives have a fitted effect of over 55% in size
#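 DT40 Tdp1-/-;hTDP1 cells, no CPT (DMSO vehicle only), 400 cells/well; compounds pin-transferred; ≥48 hr, 37 °C; CellTiter-Glo 30 min RT dark, luminescence read.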
# ASM inhibitor = human S-ASM enzyme inhibition | P17405 | placental ASM, HMU-PC fluorogenic substrate, 60 min | Potency, µM (top dose mostly 57.5 µM), inactives show at the highest dose activity change, negative = inhibition, actives largely listed as inhibitors | hit rate 0.006% among 340,000 | AID 504937; note: potency is the fitted concentration of half-maximal effect
# Target sequence (P17405 47-631 limits assumed): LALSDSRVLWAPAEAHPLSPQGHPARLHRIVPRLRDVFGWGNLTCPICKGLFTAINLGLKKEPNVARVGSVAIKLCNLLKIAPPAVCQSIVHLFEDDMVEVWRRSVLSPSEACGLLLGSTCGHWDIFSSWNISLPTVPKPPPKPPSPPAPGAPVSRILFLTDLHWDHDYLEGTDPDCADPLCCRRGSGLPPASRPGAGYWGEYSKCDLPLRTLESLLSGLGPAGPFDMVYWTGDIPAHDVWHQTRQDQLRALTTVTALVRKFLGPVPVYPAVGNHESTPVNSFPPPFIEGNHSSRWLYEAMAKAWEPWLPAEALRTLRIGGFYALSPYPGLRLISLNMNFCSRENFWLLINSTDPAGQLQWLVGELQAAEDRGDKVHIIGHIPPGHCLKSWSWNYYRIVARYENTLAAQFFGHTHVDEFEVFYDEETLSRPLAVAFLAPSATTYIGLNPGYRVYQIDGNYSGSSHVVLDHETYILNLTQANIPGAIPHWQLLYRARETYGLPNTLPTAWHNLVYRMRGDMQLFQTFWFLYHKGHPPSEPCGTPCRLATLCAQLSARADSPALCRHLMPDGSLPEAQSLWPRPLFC
#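 HMU-PC0 cleavage (9 uM final) by human placental ASM, 60 min at 37 °C following 10 min compound exposure at RT; stopped at pH 10, fluorescence Ex 386/Em 447 nm.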
# An asterisk follows results filed as active; i = inactive; u = inconclusive; x = no result given; [ ] = remark or other dose. Hits are enriched below; roughly 19% of the tested compounds scored in any of these assays. Unless noted, calls come from the whole dose curve; as a rule, active = well fitted curve in the direction sought with a large enough effect; inconclusive = small, poorly fitted or top-dose-only effect, or another doubt; inactive = no such curve, though single readings can be large; an effect the other way counts as inactive or inconclusive.
SMILES,HepG2 viability,TGFb inhibitor,TDP1 cell CPT,IL-1B inflam inh,DT40 TDP1 no CPT,ASM inhibitor
Cc1cccc(C(=O)O[C@H]2[C@H](Cc3ccccc3)NS(=O)(=O)[C@H]3CC4C=C[C@]23O4)c1,-1%,u,u,-24,u,2%
COc1cc(CNCCO)cc(Cl)c1OCc1ccc(Cl)cc1Cl,-190%,22µM*,u,-83*,21µM*,-8%
Cc1cn2c(=O)cc(COc3cccc(NC(=O)c4cccc(F)c4)c3)nc2s1,2%,-4%,u,x,u,x
CC1(C(=O)Nc2ccc3c(c2)OCO3)CCN1C(=O)Cc1cccc2ccccc12 (stereo not given),-50%,-21%,21µM*,6,16µM*,x
Cc1ccc2[nH]c(=O)c(CN(Cc3cccnc3)C(=S)NCCCN(C)C)cc2c1,4%,6%,12%,-13,-2%,1%
COC(C[C@@H]1O[C@H]1C(=O)[C@@H](C)OCc1ccccc1)OC,-83%,u,18µM*,u,-70%,-2%
CCCCCCCCN1C(=O)[C@H](CC(=O)NCc2ccc(OC)c(OC)c2)C[C@@]2(C(=O)OC)CCCCC=C12,x,x,u,-58*,21µM*,x
COc1cc(/C(C)=C/c2ccccc2)c2c(c1)oc1ccccc12,-15%,-13%,u,x,14µM*,x
Cn1cccc1/C=N/NC(N)=S,-23%,-1%,u,25,21µM*,3%
CCCC(=O)Nc1ccc(C(=O)NNC(=S)NC(=O)c2cccs2)cc1,-5%,u,u,14,u,-2%
COc1cc(OC)c(/C=C/c2ccc3ccccc3n2)c(OC)c1,-33%,u,0.1µM*,x,0.1µM*,x
CCOC(=O)c1cc([N+](=O)[O-])c([N+](=O)[O-])cc1NC(C)=O,-30%,-8%,u,-81*,0.92µM*,2%
CCOC(=O)CNc1ncnc2c1nnn2C,-14%,-21%,20%,x,-10%,x
COc1ccc(CCn2c(C3CCCCC3)nc3c(c(=O)c4ccccc4n3C)c2=O)cc1OC,-2%,-25%,u,5,u,-5%
NNC(=O)c1cc(-c2ccc(N)cc2)nc2ccc(Br)cc12,-114%,u,u,-20,15µM*,-5%
OCc1cnc(SCc2cccc(F)c2)n1Cc1ccc(F)cc1,-29%,u,21µM*,x,u,x
CCc1nc(NCc2ccc3c(c2)OCO3)c2oc3ccccc3c2n1,-47%,0%,13µM*,12,18µM*,u
CCN(CC)S(=O)(=O)c1cc(NC(=O)NCCCl)ccc1C,18%,2%,u,46,u,-3%
COc1ccc(C(=O)NCc2nnc(SCC(=O)Nc3ccccc3)n2-c2ccc(F)cc2)cc1,1%,u,0%,x,-27%,x
CC(=NNC(=S)SCc1ccccc1)c1ccccn1,-32%,u,0.052µM*,-3,0.041µM*,-6%
Cc1cc(C)n2c(Nc3ccc(Cl)cc3)c(-c3ccsc3)nc2n1,-20%,-14%,u,x,u,x
Cc1cc(Br)c2nc(-c3ccccc3)c(Cc3cccc(Cl)c3)n2c1,x,x,u,5,u,x
CC(C)c1ccc(COC(=O)CN2C(=O)NC3(CCCCC3C)C2=O)cc1 (stereo not given),-19%,-21%,u,-7,u,-4%
CCCc1cc(=O)[nH]c2nnc(SCC(=O)Nc3ccc(OC)cc3)n12,-21%,u,-1%,x,-5%,x
CCCC[C@@H]1CNC(=S)N1CC1CCCCC1,-19%,-5%,u,-6,u,-3%
SMILES,HepG2 viability,TGFb inhibitor,TDP1 cell CPT,IL-1B inflam inh,DT40 TDP1 no CPT,ASM inhibitor
CC(=O)N1c2ccc(S(=O)(=O)N3CCCCCC3)cc2CC1C(=O)NCc1cccc(C)c1 (stereo not given),7%,u,u,x,-17%,x
CCOC(=O)C1(C)CCN1C(=O)COc1ccccc1 (stereo not given),2%,-12%,2%,-13,-3%,x
CCOC(=O)N1CCN(C(=O)c2ccc(Cn3c(=S)[nH]c4cc(C(=O)OC)ccc4c3=O)cc2)CC1,6%,-8%,u,4,8.2µM*,11%
CCOC(=O)[C@]12CCC=C1N(Cc1ccc3c(c1)OCO3)C(=O)[C@H](CC(=O)NCc1ccc(OC)c(OC)c1)C2,x,x,u,-20,u,x
COc1ccc(C2(CNC(=O)C(=O)Nc3ccccc3C)CCCC2)cc1OC,-7%,-22%,23µM*,x,18µM*,x
O=C(CCS(=O)(=O)c1ccccc1)Nc1nc(-c2ccc(F)cc2)cs1,-52%,u,u,-77*,u,-4%
Nc1c(-c2nc(-c3ccccc3)cs2)c2ccccn2c1C(=O)c1ccc2c(c1)OCO2,-11%,7%,18µM*,x,6.5µM*,x
COC(=O)c1ccc2nc(-c3ccco3)c(Cc3ccc(C)cc3)n2c1,0%,u,-98%,33,u,x
Cc1ccc(OCCNC(=O)C2CC(=O)N(Cc3ccccc3)C2)cc1 (stereo not given),-12%,-18%,1%,20,0%,-1%
COc1ccc(C(=O)N(C)C(C)c2ccon2)cc1OC1CCN(C(C)C)CC1 (stereo not given),0%,17%,1%,22,-15%,x
O=C(c1ccccc1)c1ccc2nc(N3CCN(C(=O)c4ccco4)CC3)c3nncn3c2c1,2%,22%,23µM*,-20,13µM*,-17%
CCC(Sc1nc2ccccc2c2nc(-c3ccccc3)nn12)C(=O)Nc1cccc(OC)c1 (stereo not given),-1%,-10%,u,x,18µM*,x
COc1ccccc1CNC(=O)c1cc2sccc2n1Cc1ccc(Cl)cc1,-2%,-7%,u,x,u,x

# Screening results deposited in PubChem BioAssay by National Center for Advancing Translational Sciences (NCATS).
